Source: the supplement of paper PMC4466140

Experiments:
Experiment in all cases: SPOT peptide array binding signal intensity (averaged, normalized) (arbitrary units (background-subtracted, floor 0; scale differs between SH3 domains)); higher = stronger binding of the SH3 domain to the peptide
AgAbp1 = molecular target: AgAbp1
Description: (§1)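 GST-tagged SH3 domains from S. cerevisiae (Sc), A. gossypii (Ag), C. albicans (Ca) and S. pombe (Sp) were incubated at 10 ug/ml overnight at 4 C on cellulose SPOT membranes carrying 292 synthetic 15-mer peptides mined from the S. cerevisiae proteome (cysteines replaced by serines). Binding was detected with anti-GST antibody, HRP secondary and chemiluminescence, quantified with Genespotter, and reported as normalized spot intensities averaged over biological replicates.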

AgBbc1 = molecular target: AgBbc1
Description: as §1

AgBem1-D1 = molecular target: AgBem1-D1
Description: as §1

AgBzz1-D1 = molecular target: AgBzz1-D1
Description: as §1

AgBzz1-D2 = molecular target: AgBzz1-D2
Description: as §1

AgCyk3 = molecular target: AgCyk3
Description: as §1

AgFus1 = molecular target: AgFus1
Description: as §1

AgHof1 = molecular target: AgHof1
Description: as §1

AgHse1 = molecular target: AgHse1
Description: as §1

AgLsb1 = molecular target: AgLsb1
Description: as §1

AgLsb4 = molecular target: AgLsb4
Description: as §1

AgMyo5 = molecular target: AgMyo5
Description: as §1

AgNbp2 = molecular target: AgNbp2
Description: as §1

AgRvs167 = molecular target: AgRvs167
Description: as §1

AgSho1 = molecular target: AgSho1
Description: as §1

AgSla1-D1-D2 = molecular target: AgSla1-D1-D2
Description: as §1

AgSla1-D3 = molecular target: AgSla1-D3
Description: as §1

CaAbp1-D1 = molecular target: CaAbp1-D1
Description: as §1

CaAbp1-D2 = molecular target: CaAbp1-D2
Description: as §1

CaBbc1 = molecular target: CaBbc1
Description: as §1

CaBem1-D1 = molecular target: CaBem1-D1
Description: as §1

CaBzz1-D1 = molecular target: CaBzz1-D1
Description: as §1

CaBzz1-D2 = molecular target: CaBzz1-D2
Description: as §1

CaCyk3 = molecular target: CaCyk3
Description: as §1

CaFus1 = molecular target: CaFus1
Description: as §1

CaHof1 = molecular target: CaHof1
Description: as §1

CaHse1 = molecular target: CaHse1
Description: as §1

CaLsb1 = molecular target: CaLsb1
Description: as §1

CaLsb4 = molecular target: CaLsb4
Description: as §1

CaMyo5 = molecular target: CaMyo5
Description: as §1

CaNbp2 = molecular target: CaNbp2
Description: as §1

CaRvs167 = molecular target: CaRvs167
Description: as §1

CaRvs167-3 = molecular target: CaRvs167-3
Description: as §1

CaSho1 = molecular target: CaSho1
Description: as §1

CaSla1-D1-D2 = molecular target: CaSla1-D1-D2
Description: as §1

CaSla1-D3 = molecular target: CaSla1-D3
Description: as §1

ScAbp1 = molecular target: ScAbp1
Description: as §1

ScBbc1 = molecular target: ScBbc1
Description: as §1

ScBem1-D1 = molecular target: ScBem1-D1
Description: as §1

ScBzz1-D1 = molecular target: ScBzz1-D1
Description: as §1

ScBzz1-D2 = molecular target: ScBzz1-D2
Description: as §1

ScCyk3 = molecular target: ScCyk3
Description: as §1

ScFus1 = molecular target: ScFus1
Description: as §1

ScHof1 = molecular target: ScHof1
Description: as §1

ScHse1 = molecular target: ScHse1
Description: as §1

ScLsb1 = molecular target: ScLsb1
Description: as §1

ScLsb2 = molecular target: ScLsb2
Description: as §1

ScLsb3 = molecular target: ScLsb3
Description: as §1

ScLsb4 = molecular target: ScLsb4
Description: as §1

ScMyo3 = molecular target: ScMyo3
Description: as §1

ScMyo5 = molecular target: ScMyo5
Description: as §1

ScNbp2 = molecular target: ScNbp2
Description: as §1

ScPex13 = molecular target: ScPex13
Description: as §1

ScRvs167 = molecular target: ScRvs167
Description: as §1

ScSho1 = molecular target: ScSho1
Description: as §1

ScSla1-D1-D2 = molecular target: ScSla1-D1-D2
Description: as §1

ScSla1-D3 = molecular target: ScSla1-D3
Description: as §1

SpAbp1-D1 = molecular target: SpAbp1-D1
Description: as §1

SpBbc1 = molecular target: SpBbc1
Description: as §1

SpBzz1-D1 = molecular target: SpBzz1-D1
Description: as §1

SpBzz1-D2 = molecular target: SpBzz1-D2
Description: as §1

SpCyk3 = molecular target: SpCyk3
Description: as §1

SpHof1 = molecular target: SpHof1
Description: as §1

SpHof1-2 = molecular target: SpHof1-2
Description: as §1

SpHof1-3 = molecular target: SpHof1-3
Description: as §1

SpHse1 = molecular target: SpHse1
Description: as §1

SpLsb1 = molecular target: SpLsb1
Description: as §1

SpLsb4 = molecular target: SpLsb4
Description: as §1

SpMyo1 = molecular target: SpMyo1
Description: as §1

SpNbp2 = molecular target: SpNbp2
Description: as §1

SpPex13 = molecular target: SpPex13
Description: as §1

SpRvs167 = molecular target: SpRvs167
Description: as §1

SpSla1-D1-D2 = molecular target: SpSla1-D1-D2
Description: as §1

SpSla1-D3 = molecular target: SpSla1-D3
Description: as §1

## ALKQKKIPPPFKPHL
AgAbp1
  SPOT peptide array binding signal intensity: 43.5
AgBbc1
  SPOT peptide array binding signal intensity: ≤ 0
AgBem1-D1
  SPOT peptide array binding signal intensity: 4
AgBzz1-D1
  SPOT peptide array binding signal intensity: 43
AgBzz1-D2
  SPOT peptide array binding signal intensity: 22
AgCyk3
  SPOT peptide array binding signal intensity: ≤ 0
AgFus1
  SPOT peptide array binding signal intensity: ≤ 0
AgHof1
  SPOT peptide array binding signal intensity: 7.5
AgHse1
  SPOT peptide array binding signal intensity: ≤ 0
AgLsb1
  SPOT peptide array binding signal intensity: ≤ 0
AgLsb4
  SPOT peptide array binding signal intensity: ≤ 0
AgMyo5
  SPOT peptide array binding signal intensity: ≤ 0
AgNbp2
  SPOT peptide array binding signal intensity: ≤ 0
AgRvs167
  SPOT peptide array binding signal intensity: ≤ 0
AgSho1
  SPOT peptide array binding signal intensity: ≤ 0
AgSla1-D1-D2
  SPOT peptide array binding signal intensity: ≤ 0
AgSla1-D3
  SPOT peptide array binding signal intensity: 2.5
CaAbp1-D1
  SPOT peptide array binding signal intensity: 938
CaAbp1-D2
  SPOT peptide array binding signal intensity: 984
CaBbc1
  SPOT peptide array binding signal intensity: ≤ 0
CaBem1-D1
  SPOT peptide array binding signal intensity: 2
CaBzz1-D1
  SPOT peptide array binding signal intensity: 589
CaBzz1-D2
  SPOT peptide array binding signal intensity: 205
CaCyk3
  SPOT peptide array binding signal intensity: ≤ 0
CaFus1
  SPOT peptide array binding signal intensity: 19.5
CaHof1
  SPOT peptide array binding signal intensity: 0.5
CaHse1
  SPOT peptide array binding signal intensity: 0.5
CaLsb1
  SPOT peptide array binding signal intensity: ≤ 0
CaLsb4
  SPOT peptide array binding signal intensity: ≤ 0
CaMyo5
  SPOT peptide array binding signal intensity: 0.5
CaNbp2
  SPOT peptide array binding signal intensity: 15.5
CaRvs167
  SPOT peptide array binding signal intensity: ≤ 0
CaRvs167-3
  SPOT peptide array binding signal intensity: 4.5
CaSho1
  SPOT peptide array binding signal intensity: ≤ 0
CaSla1-D1-D2
  SPOT peptide array binding signal intensity: ≤ 0
CaSla1-D3
  SPOT peptide array binding signal intensity: 2
ScAbp1
  SPOT peptide array binding signal intensity: 29
ScBbc1
  SPOT peptide array binding signal intensity: ≤ 0
ScBem1-D1
  SPOT peptide array binding signal intensity: ≤ 0
ScBzz1-D1
  SPOT peptide array binding signal intensity: 9
ScBzz1-D2
  SPOT peptide array binding signal intensity: 3
ScCyk3
  SPOT peptide array binding signal intensity: ≤ 0
ScFus1
  SPOT peptide array binding signal intensity: ≤ 0
ScHof1
  SPOT peptide array binding signal intensity: 1
ScHse1
  SPOT peptide array binding signal intensity: 74
ScLsb1
  SPOT peptide array binding signal intensity: ≤ 0
ScLsb2
  SPOT peptide array binding signal intensity: ≤ 0
ScLsb3
  SPOT peptide array binding signal intensity: ≤ 0
ScLsb4
  SPOT peptide array binding signal intensity: ≤ 0
ScMyo3
  SPOT peptide array binding signal intensity: ≤ 0
ScMyo5
  SPOT peptide array binding signal intensity: 1
ScNbp2
  SPOT peptide array binding signal intensity: ≤ 0
ScPex13
  SPOT peptide array binding signal intensity: ≤ 0
ScRvs167
  SPOT peptide array binding signal intensity: ≤ 0
ScSho1
  SPOT peptide array binding signal intensity: ≤ 0
ScSla1-D1-D2
  SPOT peptide array binding signal intensity: ≤ 0
ScSla1-D3
  SPOT peptide array binding signal intensity: 8
SpAbp1-D1
  SPOT peptide array binding signal intensity: 20.5
SpBbc1
  SPOT peptide array binding signal intensity: ≤ 0
SpBzz1-D1
  SPOT peptide array binding signal intensity: 288
SpBzz1-D2
  SPOT peptide array binding signal intensity: ≤ 0
SpCyk3
  SPOT peptide array binding signal intensity: ≤ 0
SpHof1
  SPOT peptide array binding signal intensity: ≤ 0
SpHof1-2
  SPOT peptide array binding signal intensity: ≤ 0
SpHof1-3
  SPOT peptide array binding signal intensity: 39.5
SpHse1
  SPOT peptide array binding signal intensity: 23
SpLsb1
  SPOT peptide array binding signal intensity: ≤ 0
SpLsb4
  SPOT peptide array binding signal intensity: ≤ 0
SpMyo1
  SPOT peptide array binding signal intensity: ≤ 0
SpNbp2
  SPOT peptide array binding signal intensity: ≤ 0
SpPex13
  SPOT peptide array binding signal intensity: ≤ 0
SpRvs167
  SPOT peptide array binding signal intensity: ≤ 0
SpSla1-D1-D2
  SPOT peptide array binding signal intensity: ≤ 0
SpSla1-D3
  SPOT peptide array binding signal intensity: ≤ 0
